In PubChem BioAssay AID1159580 (chemical genetic matrix, 2015):
About 2,000 (36%) of roughly 5,500 compounds were called active. Not shown: some 18% with an inconclusive outcome. No stated cut-off is given here; in the data, active means normalized growth mostly below about 0.91 (no sharp cut-off); inconclusive means no clear call, values can overlap the other calls; inactive means mostly above about 0.92. Some of the results follow.

Assay: chemical genetic growth profiling, strain panel (AID 1159580);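 further: tested at 20 µM; growth read once vehicle control cultures reached saturation at 30 °C; 1 = growth at the plate median or of vehicle wells; lower values mean less growth of the strain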
Details: growth OD

Measured: normalized growth

CC(C)(C)NCC(O)COc1cccc2c1C[C@H](O)[C@H](O)C2 (stereo not given in full)
inactive: S. cerevisiae deletion strains, locus YJR075W, strain HOC1, active compounds read low 1 | S. cerevisiae deletion strains, locus YKL009W, strain mrt4, active compounds read low 0.972 | S. cerevisiae deletion strains, locus YKL068W, active compounds read low 0.986 | S. cerevisiae deletion strains, locus YKL085W, strain MDH1 (second series), active compounds read low 0.99 | S. cerevisiae deletion strains, locus YKL085W, strain MDH1, active compounds read low 0.99 | S. cerevisiae deletion strains, locus YKL160W, strain elf1, active compounds read low 1.01 | S. cerevisiae deletion strains, locus YKL190W, strain CNB1, active compounds read low 0.993 | S. cerevisiae deletion strains, locus YKR001C, strain vps1, active compounds read low 1 | S. cerevisiae deletion strains, locus YKR026C, strain gcn3, active compounds read low 1.01 | S. cerevisiae deletion strains, locus YKR091W, strain srl3, active compounds read low 0.993 | S. cerevisiae deletion strains, locus YLL001W, strain dnm1, active compounds read low 1.01 | S. cerevisiae deletion strains, locus YLL026W, active compounds read low 1.01 | S. cerevisiae deletion strains, locus YLL041C, strain sdh2, active compounds read low 1 | S. cerevisiae deletion strains, locus YLR027C, strain aat2, active compounds read low 1 | S. cerevisiae deletion strains, locus YLR039C, strain RIC1, active compounds read low 0.973 | S. cerevisiae deletion strains, locus YLR058C, strain SHM2, active compounds read low 0.997 | S. cerevisiae deletion strains, locus YLR102C, strain apc9, active compounds read low 0.992 | S. cerevisiae deletion strains, locus YLR113W, strain HOG1, active compounds read low 1.05 | S. cerevisiae deletion strains, locus YLR221C, strain rsa3, active compounds read low 1 | S. cerevisiae deletion strains, locus YLR258W, strain gsy2, active compounds read low 0.998 | S. cerevisiae deletion strains, locus YLR262C, strain YPT6 (second series), active compounds read low 1.01 | S. cerevisiae deletion strains, locus YLR262C, strain YPT6, active compounds read low 0.928 | S. cerevisiae deletion strains, locus YLR268W, strain sec22, active compounds read low 0.994 | S. cerevisiae deletion strains, locus YLR320W, strain mms22, active compounds read low 1.02 | S. cerevisiae deletion strains, locus YLR330W, strain CHS5, active compounds read low 0.986 | S. cerevisiae deletion strains, locus YLR342W, strain FKS1 (second series), active compounds read low 0.993 | S. cerevisiae deletion strains, locus YLR342W, strain FKS1, active compounds read low 1.01 | S. cerevisiae deletion strains, locus YLR357W, strain rsc2, active compounds read low 1.01 | S. cerevisiae deletion strains, locus YLR370C, strain arc18, active compounds read low 1.02 | S. cerevisiae deletion strains, locus YLR371W, strain rom2, active compounds read low 0.994 | S. cerevisiae deletion strains, locus YLR384C, strain iki3, active compounds read low 1.02 | S. cerevisiae deletion strains, locus YLR418C, strain cdc73, active compounds read low 0.946 | S. cerevisiae deletion strains, locus YML016C, strain PPZ1, active compounds read low 1 | S. cerevisiae deletion strains, locus YML032C, strain rad52, active compounds read low 0.999 | S. cerevisiae deletion strains, locus YML120C, strain ndi1, active compounds read low 1.01 | S. cerevisiae deletion strains, locus YML124C, strain tub3, active compounds read low 0.995 | S. cerevisiae deletion strains, locus YMR058W, strain fet3, active compounds read low 1.01 | S. cerevisiae deletion strains, locus YMR078C, strain ctf18, active compounds read low 0.982 | S. cerevisiae deletion strains, locus YMR125W, strain sto1, active compounds read low 1.01 | S. cerevisiae deletion strains, locus YMR129W, active compounds read low 1.01 | S. cerevisiae deletion strains, locus YMR205C, strain PFK2, active compounds read low 1.02 | S. cerevisiae deletion strains, locus YMR223W, strain ubp8, active compounds read low 0.964 | S. cerevisiae deletion strains, locus YMR231W, strain pep5, active compounds read low 0.998 | S. cerevisiae deletion strains, locus YMR263W, strain SAP30, active compounds read low 1.02 | S. cerevisiae deletion strains, locus YMR307W, strain GAS1, active compounds read low 0.959 | S. cerevisiae deletion strains, locus YNL067W, strain RPL9B, active compounds read low 1.02 | S. cerevisiae deletion strains, locus YNL071W, strain lat1, active compounds read low 0.999 | S. cerevisiae deletion strains, locus YNL128W, strain TEP1, active compounds read low 0.988 | S. cerevisiae deletion strains, locus YNL183C, strain NPR1, active compounds read low 1 | S. cerevisiae deletion strains, locus YNL209W, strain ssb2, active compounds read low 0.994 | S. cerevisiae deletion strains, locus YNL233W, strain BNI4, active compounds read low 1.04 | S. cerevisiae deletion strains, locus YNL248C, strain rpa49, active compounds read low 1.01 | S. cerevisiae deletion strains, locus YNL250W, strain rad50, active compounds read low 0.972 | S. cerevisiae deletion strains, locus YNL271C, strain bni1, active compounds read low 0.988 | S. cerevisiae deletion strains, locus YNL298W, strain CLA4, active compounds read low 0.983 | S. cerevisiae deletion strains, locus YNL307C, strain MCK1, active compounds read low 0.986 | S. cerevisiae deletion strains, locus YNL322C, strain KRE1 (second series), active compounds read low 1.01 | S. cerevisiae deletion strains, locus YNL322C, strain KRE1, active compounds read low 0.992 | S. cerevisiae deletion strains, locus YNR049C, strain mso1, active compounds read low 1.01 | S. cerevisiae deletion strains, locus YNR052C, strain pop2, active compounds read low 0.989 | S. cerevisiae deletion strains, locus YOL006C, strain TOP1, active compounds read low 1.05 | S. cerevisiae deletion strains, locus YOL012C, strain htz1 1.13 | S. cerevisiae deletion strains, locus YOL147C, strain pex11, active compounds read low 0.992 | S. cerevisiae deletion strains, locus YOR001W, strain rrp6, active compounds read low 1 | S. cerevisiae deletion strains, locus YOR061W, strain CKA2, active compounds read low 1 | S. cerevisiae deletion strains, locus YOR069W, strain VPS5, active compounds read low 0.999 | S. cerevisiae deletion strains, locus YOR070C, strain gyp1, active compounds read low 1 | S. cerevisiae deletion strains, locus YOR080W, strain dia2, active compounds read low 1.01 | S. cerevisiae deletion strains, locus YOR083W, strain WHI5, active compounds read low 1 | S. cerevisiae deletion strains, locus YOR106W, strain vam3, active compounds read low 1.02 | S. cerevisiae deletion strains, locus YOR136W, strain idh2, active compounds read low 0.994 | S. cerevisiae deletion strains, locus YOR144C, strain elg1, active compounds read low 0.999 | S. cerevisiae deletion strains, locus YOR184W, strain ser1, active compounds read low 0.974 | S. cerevisiae deletion strains, locus YOR231W, strain MKK1, active compounds read low 1.06 | S. cerevisiae deletion strains, locus YOR265W, strain rbl2, active compounds read low 1.01 | S. cerevisiae deletion strains, locus YOR270C, strain vph1, active compounds read low 1.01 | S. cerevisiae deletion strains, locus YOR290C, strain snf2, active compounds read low 1.01 | S. cerevisiae deletion strains, locus YOR316C, strain cot1, active compounds read low 0.985 | S. cerevisiae deletion strains, locus YPL051W, strain arl3, active compounds read low 1 | S. cerevisiae deletion strains, locus YPL078C, strain atp4, active compounds read low 1 | S. cerevisiae deletion strains, locus YPL106C, strain sse1, active compounds read low 1.01 | S. cerevisiae deletion strains, locus YPL240C, strain hsp82, active compounds read low 0.997 | S. cerevisiae deletion strains, locus YPL241C, strain CIN2, active compounds read low 0.987 | S. cerevisiae deletion strains, locus YPL256C, strain CLN2, active compounds read low 1.02 | S. cerevisiae deletion strains, locus YPR119W, strain clb2, active compounds read low 0.996 | S. cerevisiae deletion strains, locus YPR141C, strain kar3, active compounds read low 0.994 | S. cerevisiae deletion strains, locus YPR163C, strain tif3, active compounds read low 0.991 | S. cerevisiae deletion strains, locus YPR167C, strain met16, active compounds read low 0.987 | S. cerevisiae deletion strains, strain wtn01, active compounds read low 0.983 | S. cerevisiae strains, strain wild type, active compounds read low 0.998
